Reference: PubChem BioAssay
Values joined by “and” are separate entries in the source; they are usually repeats but may differ in a detail not shown here. Equal values may be shown once. More than one record can exist for a structure, and the calls need not agree. Active and inactive are the calls of the source.

experiment: PSAC antagonists in infected red cells, primary screen, cell-based, P. falciparum Indochina, OD700, 1 h (AID 1154); conditions: P. falciparum Indochina infected RBC osmotic lysis, higher = more signal, called active from +8 up or from −8 down

Q: With `CO[C@H]1COC(=O)CC=C[C@@H](C)COC(=O)[C@@H](OCc2ccccc2)C=C[C@@H]1C` as the molecule, how does the z-score read?
A: Its z-score is 1 (inactive).

Q: Which z-score does the source give for `CCCC[C@@H]1CN2[C@@H](CC[C@@H](C)[C@@H]2c2ccc(Br)cc2)C(=O)O1` here?
A: Its z-score is 0.952 (inactive) and 1.74 (inactive).

Q: With `CCN1C(=O)[C@H]2[C@H]3[C@H](O)[C@H](O)CC(=NOC[C@@H](O)COCc4ccco4)[C@@H]3CC[C@H]2C1=O` as the molecule, how does the z-score read?
A: Its z-score is -0.0538 (inactive) and 1.03 (inactive).

Q: For `C=CCN(CCCCC)C(=O)C(c1cccs1)N(C(=O)/C=C\C(=O)O)c1ccc(CCO)cc1` (stereo not drawn), which z-score is on record?
A: Its z-score is 0.0722 (inactive) and -0.629 (inactive).

Q: With `C=CCN(C(=O)C1N(c2c(Cl)cccc2CO)C(=O)C2C(C(=O)O)C3C=CC21O3)c1ccc(OC)cc1` (stereo not drawn) as the molecule, how does the z-score read?
A: Its z-score is 2.56 (inactive) and -0.975 (inactive).

Q: Which z-score does the source give for `C=CCN(CCCC)C(=O)C1N(C(C)(C)CO)C(=O)C2C(C(=O)O)C3C=CC21O3` (stereo not drawn) here?
A: The z-score was 0.109 (inactive) and 0.0708 (inactive).

Q: Which z-score does the source give for `C=C[C@@H](C)[C@@H](O)c1ccc(OCCO)cc1` here?
A: Its z-score is 1.23 (inactive) and 0.481 (inactive).

Q: For `C=CCN(CCCCC)C(=O)C1N(C(C)(C)CO)C(=O)C2C(C(=O)O)C3C=CC21O3` (stereo not drawn), which z-score is on record?
A: The z-score was -0.632 (inactive) and -0.588 (inactive).

Q: For `CCOC(=O)[C@@H]1CC2O[C@]23C[C@@H]1C(=O)N1CCC[C@@H]1[C@H]3O[Si](C)(C)C(C)(C)C` (stereo partly drawn), which z-score is on record?
A: The z-score was 0.827 (inactive) and -0.309 (inactive).

Q: Which z-score does the source give for `CCOC(=O)C[C@H]1[C@H](OC(=O)c2ccccc2-c2ccccc2)[C@@H](NC(=O)Cc2ccc(OC)cc2)c2cc(OCCCO)ccc2N1C(=O)Cc1ccc(OC)cc1` here?
A: Its z-score is 2.32 (inactive) and 2.14 (inactive).

Q: With `COC(=O)CC=C[C@@H](C)[C@@H](CO)NS(=O)(=O)c1ccc(C)cc1` as the molecule, how does the z-score read?
A: The z-score was -0.577 (inactive) and 5.54 (inactive).

Q: For `C[N+](C)(C)CCCCCCNC(=O)[C@@H]1C[C@@H]2C(=O)N[C@@H](CCCC[N+](C)(C)C)C(=O)N2[C@@H]1c1ccc(O)cc1`, which z-score is on record?
A: The z-score was 0.973 (inactive) and 1.9 (inactive).

Q: Which z-score does the source give for `COC(=O)C1=C(C)N(Cc2ccccc2)C2=C3C(=O)CCC[C@@H]3[C@@](O)(C(=O)OC)C(=O)N2[C@@H]1c1ccccc1` here?
A: Its z-score is -0.0542 (inactive) and 0.644 (inactive).

Q: With `O=C1C[C@]2(c3ccc([N+](=O)[O-])cc3)C(=O)N(Cc3ccccc3)c3cc(CO)ccc3[C@H]2N1C1CCCCC1` as the molecule, how does the z-score read?
A: Its z-score is 0.164 (inactive) and 11.5 (active).

Q: Which z-score does the source give for `CC(C)=CCCC(C)=CCON=C1C[C@@H](O)[C@@H](O)[C@@H]2[C@@H]3C(=O)N([C@@H](C)c4ccccc4)C(=O)[C@@H]3CC[C@H]12` here?
A: The z-score was 11.1 (active).

Q: With `C[C@@H]1CC[C@H]2C(=O)NC[C@@H](O)CN2[C@H]1c1ccc(Br)cc1` as the molecule, how does the z-score read?
A: Its z-score is 0.211 (inactive) and -0.0955 (inactive).

Q: Which z-score does the source give for `COc1ccc(O[C@H]2C=C[C@@H](c3ccccc3)O[C@@H]2COC(=O)CCC(C)=NO[C@H](C)c2cn([C@H](CO)Cc3ccccc3)nn2)cc1` here?
A: The z-score was 14.1 (active) and 13.6 (active).

Q: For `C=CCN(CCCC)C(=O)C(c1cccs1)N(C(=O)/C=C\C(=O)O)c1c(Cl)cccc1CO` (stereo not drawn), which z-score is on record?
A: The z-score was 0.111 (inactive) and 0.897 (inactive).

Q: For `CC(CO)N1C(=O)[C@@H]2C3C(=O)OCCC=C[C@H]3OC23C=CCN(c2ccc(Cl)cc2)C(=O)[C@@H]13` (stereo partly drawn), which z-score is on record?
A: Its z-score is 0.725 (inactive) and 3.92 (inactive).

Q: For `C=CCN(C(=O)C(c1cccs1)N(CCOCCO)C(=O)/C=C\C(=O)O)C(C)(C)C` (stereo not drawn), which z-score is on record?
A: The z-score was -1.2 (inactive) and -1.15 (inactive).

Q: With `C=C[C@H](OC)[C@@H](O)c1ccc(O)c(F)c1` as the molecule, how does the z-score read?
A: The z-score was -0.0463 (inactive) and 0.351 (inactive).

Q: Which z-score does the source give for `CC(CO)N1C(=O)[C@@H]2C3C(=O)OCCC=C[C@H]3OC23C=CCN(C(C)(C)C)C(=O)[C@@H]13` (stereo partly drawn) here?
A: Its z-score is 0.901 (inactive) and 1.86 (inactive).

experiment: PSAC antagonists in infected red cells, primary screen, cell-based, P. falciparum Indochina, OD700, 2 h (AID 1155);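 further: lysis reports solute entry through the parasite surface anion channel PSAC; channel blockers reduce lysis of infected cells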; conditions: P. falciparum Indochina infected erythrocytes, osmotic lysis OD700; higher = more signal, called active from +8 up or from −8 down

Q: For `COC(=O)C1=C(C)N(Cc2ccccc2)[C@]23O[C@](C(=O)OC)(C(=O)N2[C@@H]1c1ccccc1)[C@@H](C(=O)OC)[C@H]3C(=O)OC`, which z-score is on record?
A: Its z-score is 0.185 (inactive) and 0.319 (inactive).

Q: With `CO[C@@H]1COC(=O)CC=C[C@H](C)COC(=O)[C@H](C)NC(=O)CC=C[C@H]1C` as the molecule, how does the z-score read?
A: The z-score was 0.193 (inactive).

Q: Which z-score does the source give for `COC(=O)C1=C(C)N(Cc2ccccc2)C2=C(C(C)=O)[C@H](c3ccccc3)[C@@](O)(C(=O)OC)C(=O)N2[C@@H]1c1ccccc1` here?
A: Its z-score is 0.441 (inactive) and -0.0277 (inactive).

Q: With `C[N+](C)(C)CCCCNC(=O)[C@H]1C[C@H]2C(=O)N[C@@H](CCCC[N+](C)(C)C)C(=O)N2[C@H]1c1cccc(OCCO)c1` as the molecule, how does the z-score read?
A: Its z-score is 0.244 (inactive) and 0.944 (inactive).

Q: For `CCOC(=O)NN=C1C[C@@H](O)[C@@H](O)[C@@H]2[C@@H]3C(=O)N(Cc4ccc5c(c4)OCO5)C(=O)[C@@H]3CC[C@@H]12`, which z-score is on record?
A: Its z-score is 1.29 (inactive).

Q: For `C[N+](C)(C)CCCCNC(=O)[C@H]1C[C@H]2C(=O)N[C@@H](CCCC[N+](C)(C)C)C(=O)N2[C@H]1c1ccc(O)cc1`, which z-score is on record?
A: The z-score was -0.114 (inactive) and -1.21 (inactive).

Q: For `O=c1n(-c2ccccc2)c(=O)n2n1CC[C@@H]1C(=NOC[C@@H](O)COCc3ccco3)[C@H]3O[C@H]3[C@@H](O)[C@@H]12`, which z-score is on record?
A: The z-score was -0.603 (inactive) and 0.191 (inactive).

Q: With `C=C[C@@H](C)[C@H](O)c1ccc(O)c2ccccc12` as the molecule, how does the z-score read?
A: Its z-score is 0.651 (inactive) and 0.739 (inactive).

Q: For `COC(=O)C1=C(C)N(Cc2ccccc2)C2=C(C(C)=O)C[C@@](O)(C(=O)OC)C(=O)N2[C@@H]1c1ccccc1`, which z-score is on record?
A: Its z-score is -1.13 (inactive) and -0.742 (inactive).

Q: With `CCC[C@@H]1C[C@@]1(CCC)[C@@H](NC(=O)c1ccc(-c2ccccc2)cc1)c1cccc(Cl)c1` as the molecule, how does the z-score read?
A: The z-score was 0.011 (inactive) and 0.853 (inactive).

Q: With `C=CCN(CCCC)C(=O)C1N(CCOCCO)C(=O)C2C(C(=O)O)C3C=CC21O3` (stereo not drawn) as the molecule, how does the z-score read?
A: Its z-score is 0.703 (inactive) and 0.124 (inactive).

Q: With `C=CCN(Cc1ccccc1)C(=O)C1N(CCOCCO)C(=O)C2C(C(=O)O)C3C=CC21O3` (stereo not drawn) as the molecule, how does the z-score read?
A: Its z-score is -1.31 (inactive) and -0.103 (inactive).

Q: Which z-score does the source give for `C=CC[C@@H](O)c1ccc(O)c2ccccc12` here?
A: Its z-score is 0.263 (inactive) and 0.49 (inactive).

Q: Which z-score does the source give for `CO[C@@H]1C=CCC(=O)N2CCC[C@H]2C(=O)OC[C@H](C)C(=O)OC[C@H]1C` here?
A: Its z-score is -0.25 (inactive).

Q: For `CN1C(=O)C2CC=C([C@H]3Oc4ccccc4S(=O)(=O)N4CCC[C@@H]34)CC2C1=O` (stereo partly drawn), which z-score is on record?
A: Its z-score is 0.542 (inactive) and 0.41 (inactive).

Q: With `CCOC(=O)c1ccc(NC(=O)O[C@H]2[C@H](OC(=O)Nc3ccccc3)[C@@H](OC(=O)Nc3ccccc3)[C@@H](OC)O[C@@H]2CO)cc1` as the molecule, how does the z-score read?
A: Its z-score is 1.05 (inactive) and 2.32 (inactive).

Q: With `C=CCN(Cc1ccccc1)C(=O)C(c1cccs1)N(C(=O)/C=C\C(=O)O)c1c(Cl)cccc1CO` (stereo not drawn) as the molecule, how does the z-score read?
A: The z-score was 0.0805 (inactive) and 0.266 (inactive).

Q: Which z-score does the source give for `CC(CO)N1C(=O)[C@@H]2C3C(=O)OCCC=C[C@H]3OC23C=CCN(CCN2CCOCC2)C(=O)[C@@H]13` (stereo partly drawn) here?
A: The z-score was 0.573 (inactive) and 1.15 (inactive).

Q: With `CO[C@H]1COC(=O)CC=C[C@@H](C)COC(=O)[C@@H](OCc2ccccc2)C=C[C@@H]1C` as the molecule, how does the z-score read?
A: The z-score was -0.104 (inactive).

Q: For `CCCC[C@@H]1CN2[C@@H](CC[C@@H](C)[C@@H]2c2ccc(Br)cc2)C(=O)O1`, which z-score is on record?
A: The z-score was -0.255 (inactive) and 0.94 (inactive).

Q: Which z-score does the source give for `CCN1C(=O)[C@H]2[C@H]3[C@H](O)[C@H](O)CC(=NOC[C@@H](O)COCc4ccco4)[C@@H]3CC[C@H]2C1=O` here?
A: The z-score was -0.0403 (inactive) and 0.0127 (inactive).

Q: For `C=CCN(CCCCC)C(=O)C(c1cccs1)N(C(=O)/C=C\C(=O)O)c1ccc(CCO)cc1` (stereo not drawn), which z-score is on record?
A: Its z-score is 0.181 (inactive) and -0.255 (inactive).

Q: For `C=CCN(C(=O)C1N(c2c(Cl)cccc2CO)C(=O)C2C(C(=O)O)C3C=CC21O3)c1ccc(OC)cc1` (stereo not drawn), which z-score is on record?
A: The z-score was 0.516 (inactive) and -1.35 (inactive).

Q: Which z-score does the source give for `C=CCN(CCCC)C(=O)C1N(C(C)(C)CO)C(=O)C2C(C(=O)O)C3C=CC21O3` (stereo not drawn) here?
A: The z-score was 0.134 (inactive) and 0.354 (inactive).

Q: Which z-score does the source give for `C=C[C@@H](C)[C@@H](O)c1ccc(OCCO)cc1` here?
A: The z-score was 0.568 (inactive) and -0.311 (inactive).

Q: Which z-score does the source give for `C=CCN(CCCCC)C(=O)C1N(C(C)(C)CO)C(=O)C2C(C(=O)O)C3C=CC21O3` (stereo not drawn) here?
A: Its z-score is -0.042 (inactive) and -0.318 (inactive).

Q: With `CCOC(=O)[C@@H]1CC2O[C@]23C[C@@H]1C(=O)N1CCC[C@@H]1[C@H]3O[Si](C)(C)C(C)(C)C` (stereo partly drawn) as the molecule, how does the z-score read?
A: The z-score was -0.168 (inactive) and 0.0095 (inactive).

Q: Which z-score does the source give for `CCOC(=O)C[C@H]1[C@H](OC(=O)c2ccccc2-c2ccccc2)[C@@H](NC(=O)Cc2ccc(OC)cc2)c2cc(OCCCO)ccc2N1C(=O)Cc1ccc(OC)cc1` here?
A: The z-score was -0.672 (inactive) and 0.269 (inactive).

Q: Which z-score does the source give for `COC(=O)CC=C[C@@H](C)[C@@H](CO)NS(=O)(=O)c1ccc(C)cc1` here?
A: The z-score was -0.08 (inactive) and 1.47 (inactive).

Q: For `C[N+](C)(C)CCCCCCNC(=O)[C@@H]1C[C@@H]2C(=O)N[C@@H](CCCC[N+](C)(C)C)C(=O)N2[C@@H]1c1ccc(O)cc1`, which z-score is on record?
A: Its z-score is 0.106 (inactive) and 0.554 (inactive).

Q: With `COC(=O)C1=C(C)N(Cc2ccccc2)C2=C3C(=O)CCC[C@@H]3[C@@](O)(C(=O)OC)C(=O)N2[C@@H]1c1ccccc1` as the molecule, how does the z-score read?
A: The z-score was 0.23 (inactive) and -0.736 (inactive).
